Test results published in article PMC12431657, “Discovery and mechanistic insights of dibenzoylmethane as a broad spectrum inhibitor of coronavirus” (PLOS Pathogens, 2025).
Read-outs that look alike come from different tables or passages of the source. Screen size: about 3,300 compounds; about 60 (2%) showed an effect of 50% or more. What follows is part of a selection rich in strong results, with near analogues and random picks from the rest.

Tested on: HCoV-OC43
Parameters: species or system RD; HTS, protection from HCoV-OC43 induced cell death, luminescent cell viability (CellCounting-Lite 2.0), inhibition rate
Conditions: 10 µM, inhibitor

Row | SMILES | OC43 Inhibition rate (24 h post infection, 1 h compound pre-incubation) [%] | OC43 Inhibition rate (24 h)
1 | CC(C)=CCC[C@H](C(=O)O)[C@H]1CC[C@]2(C)C3=C(CC[C@@]12C)[C@@]1(C)CCC(=O)C(C)(C)[C@H]1CC3 [β-Elemonic acid] |  | -1.4%
2 | C[C@@H]1CC[C@@]2(NC1)O[C@H]1C[C@H]3[C@@H]4CC=C5C[C@@H](O[C@@H]6O[C@H](CO)[C@@H](O[C@@H]7O[C@@H](C)[C@H](O)[C@@H](O)[C@H]7O)[C@H](O)[C@H]6O)CC[C@]5(C)[C@H]4CC[C@]3(C)[C@H]1[C@@H]2C [Khasianine] |  | 67.5%
3 | C[C@@H]1CC[C@@]2(OC1)O[C@H]1C[C@H]3[C@@H]4CC=C5C[C@@H](O[C@@H]6O[C@H](CO)[C@@H](O[C@@H]7O[C@@H](C)[C@H](O[C@@H]8O[C@@H](C)[C@H](O)[C@@H](O)[C@H]8O)[C@@H](O)[C@H]7O)[C@H](O)[C@H]6O[C@@H]6O[C@@H](C)[C@H](O)[C@@H](O)[C@H]6O)CC[C@]5(C)[C@H]4CC[C@]3(C)[C@H]1[C@@H]2C [Formosanin C] |  | 5.5
4 | C[C@H]1CCCC(=O)CCC/C=C/c2cc(O)cc(O)c2C(=O)O1 [Zearalenone] |  | 56.4%
5 | Oc1c(Br)cccc1Br [2,6-Dibromophenol] |  | 1.1%
6 | O=C1C=CC[C@@H]2[C@H]3CCC[N+]4([O-])CCC[C@@H](CN12)[C@@H]34 (stereo partly drawn) [Oxysophocarpine] |  | -0.3%
7 | Cc1ccc(C=O)cc1 [p-Tolualdehyde] |  | -0.1%
8 | C=C(C)[C@@H]1[C@H]2OC(=O)[C@@H]1[C@]1(O)C[C@H]3O[C@]34C(=O)O[C@H]2[C@]14C [Picrotoxinin] |  | 0.5%
9 | COc1cc([C@@H]2c3cc4c(cc3C(=O)[C@H]3COC(=O)[C@H]23)OCO4)cc(OC)c1OC [Podophyllotoxone] |  | 4.4%
10 | Cc1c([C@H](C)[C@@H]2NC[C@@H](C)C[C@H]2O)ccc2c1C[C@H]1[C@H]2CC=C2C[C@@H](O[C@@H]3O[C@H](CO)[C@@H](O)[C@H](O)[C@H]3O)CC[C@@]21C [Veratrosine] |  | 5.4
11 | CCC(=O)O[C@H]1[C@H](O[C@@H]2[C@@H](C)[C@H](O[C@H]3C[C@@](C)(OC)[C@@H](O)[C@H](C)O3)[C@@H](C)C(=O)O[C@H](CC)[C@@](C)(O)[C@H](O)[C@@H](C)C(=O)[C@H](C)C[C@@]2(C)O)O[C@H](C)C[C@@H]1N(C)C [Erythromycin estolate, erythromycin estolate] | 99.7 | 
12 | COc1cc2ccc(=O)oc2c2ccoc12 [Sphondin] |  | 0.1%
13 | CC1(C)OC1COc1c2occc2cc2ccc(=O)oc12 (stereo not drawn) [Oxyimperatorin] |  | 2.8%
14 | C[C@H]1CCC[C@@H](O)CCCCCc2cc(O)cc(O)c2C(=O)O1 [Beta-Zearalanol] |  | 0%
15 | O=C1C([C@@H]2O[C@H](CO)[C@@H](O)[C@H](O)[C@H]2O)=C(O)/C(=C(O)/C=C/c2ccc(O)cc2)C(=O)C1(O)[C@@H]1O[C@H](CO)[C@@H](O)[C@H](O)[C@H]1O (stereo partly drawn) [Hydroxysafflor yellow A] |  | 0.2%
